This note sets out measurements from PubChem BioAssay (NCATS).

Results filed as inconclusive are left out. Where a call stands in place of a potency, no number is given. Calls of active or inactive are those of the source. Calls follow the shape of the dose curve; as a rule, active = well fitted cell-killing curve with a large enough effect; inconclusive = small, poorly fitted or top-dose-only effect; inactive = flat fitted curve, though single readings scatter.
Also: nearly all actives have a fitted effect of over 35% in size.
Potency is read from the fitted curve at half-maximal effect.

The first assay in a line: Quantitative highthroughput screen to assess conditional lethalithy of P12 Ichikawa cells grown in Human Plasma-Like Medium with dialyzed fetal bovine serum (HPLM+ds) (AID 1963879). As to conditions: ATP luminescence, 48 h; Potency: viability; series mostly up to 45.8 µM. The gist of the method:
(§1)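 Each medium arm—HPLM with 10% dialyzed FBS, or RPMI1640 with 5 mM glucose and 10% untreated or dialyzed FBS—was screened against an 11-point, 3-fold compound titration for 48 h at 37 °C, with CellTiter-Glo luminescence as endpoint.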
With `CC(=CCCC1=CCC(C2=CC(=O)OC2O)OC1O)CCC1=C(C)CCCC1(C)C` (configuration not stated), the Potency result is “inactive”.
With `CC(C)(C)[C@]1(O)C[C@@H]2OC(=O)C[C@@]23C(=O)O[C@@H]2OC(=O)[C@H](O)C213` (some centres not stated), the Potency entry is “inactive”.
With `CCOC(=O)c1cncn1[C@H](C)c1ccccc1`, the Potency entry is “inactive”.
In the case of `C[C@@H]1[C@@H](C(=O)C[C@H]2O[C@@H]3O[C@]4(C)CC[C@@H]5[C@H](C)CC[C@@H]([C@H]2C)[C@@]35OO4)O[C@@H]2O[C@]3(C)CC[C@H]4[C@H](C)CC[C@@H]1[C@@]24OO3`, the Potency was 23.5 µM (active).
In the case of `C[C@]12CC[C@@H]3[C@@H](CCC4=CC(=O)CC[C@@H]43)[C@@H]1CC[C@@H]2OC(=O)CCc1ccccc1`, the Potency entry is “inactive”.
With `C[C@@H]1CC[C@H]2[C@@H](C)C(=O)O[C@@H]3O[C@@]4(C)CC[C@H]1[C@]32OO4`, the Potency entry is “inactive”.
Still for that read-out and setting: to `Cc1ccccc1-n1c(Cn2cnc3c(N)ncnc32)nc2cccc(C)c2c1=O` belongs “inactive”; to `COc1cccc2c1[C@]13CCN(CC4CC4)[C@H](C2)[C@]1(OC)CCC(=O)C3`, “inactive”; to `C[C@@H]1CC[C@@]2(OC1)O[C@H]1C[C@H]3[C@@H]4CC=C5C[C@@H](O[C@@H]6O[C@H](CO)[C@@H](O[C@@H]7O[C@@H](C)[C@H](O)[C@@H](O)[C@@H]7O)[C@H](O)[C@@H]6O[C@@H]6O[C@@H](C)[C@H](O)[C@@H](O)[C@@H]6O)CC[C@]5(C)[C@@H]4CC[C@]3(C)[C@@H]1[C@H]2C`, 26.4 µM (active).
`Cc1nc(-c2ccc(-c3ccc(C(=O)N4CCc5cc6c(cc54)C4(CCN(C)CC4)CO6)cc3)c(C)c2)no1`: the Potency entry was “inactive”.
Same read-out and setting: next, `CC(O)=C(C#N)C(=O)Nc1cc(Br)ccc1Br`: “inactive”; `C=C[C@@H]1CN2CCC1C[C@@H]2[C@@H](O)c1ccnc2ccccc12` (some centres not stated): “inactive”; `CO[C@H]1CCC(O[C@H]2C[C@H]([C@]3(C)CC[C@]4(C[C@H](O)[C@@H](C)[C@@H]([C@@H](C)C=C(C)C(=O)[C@H](C)C[C@H](C)C(=O)O)O4)O3)O[C@]3(O[C@@H]([C@H]4O[C@@](O)(CO)[C@H](C)C[C@H]4C)C[C@H]3C)[C@H]2C)O[C@H]1C` (some centres not stated): 3.72 µM (active).
Same read-out and setting: to `CN(C)CCN(C)CCc1ccc(Cl)c(Cl)c1` belongs “inactive”.
On the same count and under the same terms, to `CC(=O)OCC1=C(C(=O)O)N2C(=O)[C@@H](N)[C@@H]2SC1` belongs 1.48 µM (active).
Regarding `COc1ccc2c(c1)[C@]13CCCCC1C(C2)N(C)CC3` (some centres not stated), the Potency result was “inactive”.
Same read-out and setting: next, `C[C@@H]1O[C@@H](O[C@@H]2C=C3CC[C@@H]4[C@@H](CC[C@]5(C)[C@H](c6ccc(=O)oc6)CC[C@@]45O)[C@@]3(C)CC2)[C@H](O)[C@H](O)[C@H]1O`: 0.0209 µM (active); `CSCC[C@@H](NC(=O)[C@@H](Cc1ccccc1)NC(=O)CNC(=O)CNC(=O)[C@@H](N)Cc1ccc(O)cc1)C(=O)O`: “inactive”.
The same measure, in the same setting: to `C[C@]12CCC(=O)C(O)=C1CC[C@@H]1[C@H]3CCC(=O)[C@@]3(C)CC[C@@H]12` belongs “inactive”; to `C=C1C[C@H]2[C@H]3CCC(=O)[C@@]3(C)CC[C@@H]2[C@@]2(C)C=CC(=O)C=C12`, “inactive”.
`CC(C)N[C@@H]1CCn2c(=O)[nH]c3cccc(c32)[C@@H]1O`: the Potency result was “inactive”.
The same measure, in the same setting: to `COc1ccc2c(c1)CN(C)CC2c1ccc(Cl)c(Cl)c1` (configuration not stated) belongs “inactive”; to `CCOC(=O)c1c(C(C#N)=CN)c2ccc(Cl)c(Cl)c2n1C`, “inactive”.
The same measure, in the same setting: next, `c1ccc(CCCN2CCN(CCOC(c3ccccc3)c3ccccc3)CC2)cc1`: “inactive”.
Still for that read-out and setting: next, `COc1ccc2c(c[n+](C)c3c4cc5c(cc4ccc23)OCO5)c1OC`: 16.6 µM (active); `C[C@](O)(CS(=O)(=O)c1ccc(F)cc1)C(=O)Nc1ccc(C#N)c(C(F)(F)F)c1`: “inactive”.

The nature of another assay: Quantitative highthroughput screen to assess conditional lethalithy of P12 Ichikawa cells grown in RPMI1640 with dialyzed fetal bovine serum (RPMI+ds) (AID 1963880). To be noted: ATP luminescence, 48 h; Potency: P12-Ichikawa viability; series mostly up to 45.8 µM. The essentials:
as §1
Consider `CC(=CCCC1=CCC(C2=CC(=O)OC2O)OC1O)CCC1=C(C)CCCC1(C)C` (configuration not stated), for which the Potency result is “inactive”.
The same measure, in the same setting: to `COC1=CC(C)=C[C@@H](C)[C@@H](O)[C@@H](C)CC(C)=CC=C[C@H](OC)[C@H]([C@@H](C)[C@@H](O)[C@H](C)[C@@]2(O)C[C@@H](O)[C@H](C)[C@@H](C(C)C)O2)OC1=O` belongs 0.0662 µM (active).
Still for that read-out and setting: to `C[C@H]([C@H](O)CCC(C)(C)O)[C@H]1CC[C@@]2(O)C3=CC(=O)[C@@H]4C[C@@H](O)[C@@H](O)C[C@]4(C)[C@@H]3CC[C@]12C` belongs “inactive”; to `CCCN1CCO[C@@H]2c3cc(O)ccc3OC[C@@H]21`, 26.4 µM (active); to `C=C[C@@H]1CN2CCC1C[C@@H]2[C@@H](O)c1ccnc2ccccc12` (some centres not stated), “inactive”.
Same read-out and setting: next, `CC(=O)OCC1=C(C(=O)O)N2C(=O)[C@@H](N)[C@@H]2SC1`: 2.35 µM (active).
For the compound `C[C@@H]1O[C@@H](O[C@@H]2C=C3CC[C@@H]4[C@@H](CC[C@]5(C)[C@H](c6ccc(=O)oc6)CC[C@@]45O)[C@@]3(C)CC2)[C@H](O)[C@H](O)[C@H]1O`, the Potency was 0.0235 µM (active).
Same read-out and setting: to `CSCC[C@@H](NC(=O)[C@@H](Cc1ccccc1)NC(=O)CNC(=O)CNC(=O)[C@@H](N)Cc1ccc(O)cc1)C(=O)O` belongs “inactive”.
The same measure, in the same setting: to `CC(C)N[C@@H]1CCn2c(=O)[nH]c3cccc(c32)[C@@H]1O` belongs “inactive”; to `CC1=C2C[C@@H]3[C@@H](CC=C4C[C@@H](O)CC[C@@]43C)[C@@H]2CC[C@]12O[C@H]1C[C@H](C)CN[C@H]1[C@H]2C`, “inactive”.
Same read-out and setting: to `COc1ccc2c(c[n+](C)c3c4cc5c(cc4ccc23)OCO5)c1OC` belongs 14.8 µM (active).
